Results from PubChem BioAssay (Tox21).
Where “and” joins values, the source holds several entries; their conditions need not be identical. Identical values can stand only once. Inconclusive results are not listed. Values without a mark were called inactive. Calls of active or inactive are those of the source. Calls come from the whole dose curve; as a rule, active = well fitted cell-killing curve with a large enough effect in the repeat runs; inconclusive = weak or mixed curves; inactive = no such curve, though single readings can be large or run the other way.

Experiment: qHTS assay for identifying genotoxic compounds that show differential cytotoxicity against isogenic chicken DT40 cell lines with known DNA damage response pathways - Rad54/Ku70 mutant cell line (AID 743015); note: nearly all actives have a fitted effect of over 60% in size
Settings: DT40 Rad54/Ku70 mutant viability, CellTiter-Glo, 40 h; series mostly up to 66.8 µM; activity change, negative = cytotoxicity: at the top concentration
% is set by controls: 0 for no effect and ±100 for the full control effect; potency is the fitted concentration of half-maximal effect.

With CCCCCCCCCCCCCCCC(=O)OC/C=C(C)/C=C/C=C(C)/C=C/C1=C(C)CCCC1(C)C as the molecule, how does the “activity change, negative = cytotoxicity” value read?
The value was -4.46%.

With CC(C(=O)O)c1ccc(-c2ccccc2)c(F)c1 (stereo not drawn) as the molecule, how does the Potency read?
Its Potency is “inactive”.

Which “activity change, negative = cytotoxicity” value does the source give for CC(O)C1CCCCC1 (stereo not drawn) here?
Its value is 4.43%.

With C=C(C)C(=O)OC(C)C as the molecule, how does the “activity change, negative = cytotoxicity” value read?
The value was 3.03%.

With CCOC(=O)CC(C)C as the molecule, how does the “activity change, negative = cytotoxicity” value read?
The value was 6.87%.

Which Potency does the source give for CC(Cc1cccc(C(F)(F)F)c1)NCCOC(=O)c1ccccc1 (stereo not drawn) here?
Its Potency is 26.6 µM (active).

Which “activity change, negative = cytotoxicity” value does the source give for COc1ccccc1OC(=O)Oc1ccccc1OC here?
The value was -0.942%.

For O=C(O)COC(=O)Cc1ccccc1Nc1c(Cl)cccc1Cl, which “activity change, negative = cytotoxicity” value is on record?
The value was 7.24% [at 30.7 µM].

With Cc1ncsc1CCO as the molecule, how does the “activity change, negative = cytotoxicity” value read?
Its value is 6.25%.

With CC1(C)[C@H]2CC[C@]1(C)[C@H](O)C2 as the molecule, how does the Potency read?
Its Potency is “inactive”.

Which Potency does the source give for NCCCOCCOCCOCCCN here?
Its Potency is 7.7 µM (active).

For FC(F)(F)C(F)(F)C(F)(F)C(F)(F)C(F)(F)C(F)(F)CCI, which “activity change, negative = cytotoxicity” value is on record?
Its value is 2.69%.

Which “activity change, negative = cytotoxicity” value does the source give for Cc1ccc(C)o1 here?
Its value is 4.99% [at 95.1 µM].

With CCCCCC/C=C/C=O as the molecule, how does the “activity change, negative = cytotoxicity” value read?
Its value is -27.4%.

For O=C(c1ccccc1)c1ccc2n1CCC2C(=O)O (stereo not drawn), which Potency is on record?
The Potency was “inactive”.

Which Potency does the source give for Nc1nc(N)c2nc(CNc3ccc(C(=O)N[C@@H](CCC(=O)O)C(=O)O)cc3)cnc2n1 here?
Its Potency is 23.7 µM (active) and 1.4 nM (active).

Which “activity change, negative = cytotoxicity” value does the source give for O=C(O)C(c1ccc(Cl)cc1)c1ccc(Cl)cc1 here?
The value was 1.23%.

For NC(=S)N/N=C/c1cccnc1, which “activity change, negative = cytotoxicity” value is on record?
Its value is 9.55%.

With CC(C)CC=O as the molecule, how does the “activity change, negative = cytotoxicity” value read?
Its value is 13.3%.

With CC(=O)SCc1ccco1 as the molecule, how does the “activity change, negative = cytotoxicity” value read?
Its value is -23.3%.

For CC(=O)OCCc1ccccc1, which “activity change, negative = cytotoxicity” value is on record?
Its value is 1.15%.

Which Potency does the source give for COc1cc(C(C)(C)C)c(O)c(C(C)(C)C)c1 here?
Its Potency is 30.6 µM (active).

Which “activity change, negative = cytotoxicity” value does the source give for CC(=O)O[C@H]1C[C@@H]2CC[C@@H]3[C@H](CC[C@@]4(C)[C@H]3C[C@H]([N+]3(C)CCCCC3)[C@@H]4OC(C)=O)[C@@]2(C)C[C@@H]1N1CCCCC1 here?
Its value is 4.08%.
